# Most compounds without a hit are left out; they make up all but 6.7% or so of the library.
# C diff HTS = C. difficile growth inhibitors, primary screen, HTS. Clostridium difficile clinical isolate growth, OD600, 24 h; hits give low values. growth activity, negative = inhibition, % at 16 µg/mL (by protocol). 86,000 tested, 0.25% active. AID 1259249, 2017;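 active = mean growth activity at or below -80% and every replicate also at or below -80%; inconclusive = mean at or below -80% but some replicate above -80%; inactive = mean growth activity above -80%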;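 also: 0% = DMSO wells and -100% = levofloxacin 16 µg/mL wells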
# Pf Dd2 inh = P. falciparum Dd2 growth inhibitors, primary screen, SYBR Green fluorescence, single dose replicates; 72 h; hits give low values; activity change, % at 10 µM; 94,000 tested, 2.3% active; AID 1159554, 2015; in the data active = activity change below about -80%; inconclusive = no clear call, values can overlap the other calls
# T cruzi growth-1 = T. cruzi intracellular proliferation inhibitors, primary screen, cell-based, beta-gal Tulahuen parasites, NIH3T3 host, luminescence; T. cruzi beta-gal in NIH3T3, GalScreen luminescence, 90 h; inhibition, % at 8.34 µM; 77,000 tested, 5.9% active; AID 624255, 2012;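 active = mean inhibition above about 93%, with at least 55% of replicates each passing it, limit read from the data, passing the limit was not always enough; inconclusive = only one of those two conditions holds; inactive = neither condition holds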
# T cruzi growth-2 = T. cruzi intracellular proliferation inhibitors, confirmation, cell-based, NIH3T3 host, beta-gal parasite, luminescence, cherry-pick | 5,600 tested, 72% active | T. cruzi beta-gal in NIH3T3, GalScreen luminescence, 90 h | inhibition, % at 8.35 µM | shares compounds with T cruzi growth-1;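 active = mean replicate inhibition above about 95% and at least 55% of replicates individually reaching it, limit read from the data; inconclusive = only one of the two criteria is met; inactive = neither criterion is met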
# T cruzi growth-3 = inhibitors of intracellular T. cruzi replication, confirmation, NIH3T3 host cells, beta-gal parasites, cherry-pick, set 2 | T. cruzi beta-gal in NIH3T3, GalScreen luminescence, 90 h | inhibition, % at 2.09 µM | shares compounds with T cruzi growth-1 | AID 651740, 2012 | 5,600 tested, 21% active;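 active = mean inhibition above about 95%, with at least 55% of replicates also reaching it, limit read from the data; inconclusive = meets just one of the two conditions; inactive = meets neither condition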;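 also: plate controls were neutral control median for no effect and positive control median for full effect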
# 3T3 cytotox = cytotoxicity in mouse NIH/3T3 fibroblasts, confirmation, cytotoxicity control for T. cruzi proliferation inhibitor project, cell-based, cherry-pick, single point; shares compounds with T cruzi growth-1; cytotoxicity (signal decrease), % at 8.35 µM; NIH/3T3 viability, CellTiter-Glo ATP luminescence, 90 h; 5,600 tested, 14% active;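 active = mean signal decrease across replicates above about 35% based on untreated-well scatter, with enough replicates individually passing, limit read from the data; inconclusive = no rule stated though some were filed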;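 also: 0% = median of neutral control wells and 100% = median of positive control wells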
# NIH3T3 tox 2 = NIH/3T3 fibroblast cytotoxicity, confirmation, cytotoxicity control, cell-based, cherry-pick, single point, set 2; NIH/3T3 viability, CellTiter-Glo ATP luminescence, 90 h; shares compounds with T cruzi growth-1; inhibition, % at 24.9 µM; 5,600 tested, 56% active;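 active = mean loss of cell viability signal at or above a set limit, and enough replicates individually reaching it; inconclusive = meets only the mean limit or only the replicate share; inactive = meets neither condition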;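 also: 0% = median of neutral control wells and 100% = median of positive control wells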
# Numbers without * were called inactive; ? = inconclusive; . = no result shown.
SMILES,C diff HTS,Pf Dd2 inh,T cruzi growth-1,T cruzi growth-2,T cruzi growth-3,3T3 cytotox,NIH3T3 tox 2
Cc1ccccc1-c1cnc2c(c1)C(=O)N([C@H](C)CO)C[C@@H](C)[C@@H](CN(C)CC1CCOCC1)O2,4,37,84,.,.,.,.
CC(C)CC#Cc1ccc2c(c1)O[C@H](CN(C)Cc1ccccc1F)[C@@H](C)CN([C@H](C)CO)S2(=O)=O,.,-59,67,.,.,.,.
C[C@H](CO)N1C[C@H](C)[C@@H](CN(C)CC2CCCC2)Oc2cc(C#CC3CC3)ccc2S1(=O)=O,.,-44,?,104*,94,7,105*
COc1ccc(C#Cc2ccc3c(c2)O[C@@H](CN(C)C)[C@@H](C)CN([C@@H](C)CO)S3(=O)=O)cc1,5,-54,51,.,.,.,.
CO[C@H]1CN(C)C(=O)c2ccc(NC(=O)c3ccccc3)cc2OC[C@H](C)N(CC2CC2)C[C@@H]1C,3,-17,.,.,.,.,.
C[C@@H]1CN([C@@H](C)CO)C(=O)c2cccc(NC(=O)NC3CCCCC3)c2O[C@@H]1CN(C)Cc1ccc(Cl)c(Cl)c1,3,-10,40,.,.,.,.
C[C@H]1CN([C@@H](C)CO)C(=O)Cc2cc(NC(=O)Cc3cn(C)c4ccccc34)ccc2O[C@@H]1CN(C)Cc1ccc(-c2ccccc2)cc1,-2,-30,98*,103*,82,20,20
C[C@H]1CN([C@@H](C)CO)S(=O)(=O)c2ccc(-c3cccc(F)c3)cc2O[C@H]1CN(C)S(C)(=O)=O,-10,-45,138*,102*,69,29,52*
CC(C)NC(=O)N(C)C[C@H]1Oc2cc(C#Cc3ccc(F)cc3)ccc2S(=O)(=O)N([C@@H](C)CO)C[C@H]1C,-4,-2,107*,105*,21,-16,19
CN(C)C(=O)c1ccc(-c2ccc([C@H]3[C@@H](C#N)N(C(=O)C4CCCCC4)[C@H]3CO)cc2)cc1,-3,-39,?,7,29,23,27*
O=C(C[C@@H]1CC[C@H](NC(=O)C2CCOCC2)[C@H](CO)O1)NCC1CC1,-1,14,.,.,.,.,.
N#C[C@@H]1[C@H](c2ccc(C#Cc3cccc(F)c3)cc2)[C@@H](CO)N1C(=O)C1CC1,-5,-45,?,101*,95,3,71*
C[C@H](NC(=O)C[C@H]1C[C@H]2c3cc(NC(=O)Nc4ccc(C(F)(F)F)cc4)ccc3O[C@H]2[C@@H](CO)O1)c1ccccc1,9,-27,?,77,41,8,-2
C[C@H]1CN([C@@H](C)CO)S(=O)(=O)c2ccc(-c3ccncc3)cc2O[C@@H]1CN(C)Cc1ccccn1,-3,-55,117*,103*,99*,33,86*
CCN1[C@H](C(=O)N[C@H](C)c2ccccc2)[C@@H](CO)[C@@H]2Cn3c(ccc(-c4cccc(F)c4)c3=O)[C@@H]21,2,-9,76,.,.,.,.
C/C=C/c1ccc2c(c1)O[C@H](CN(C)Cc1cncnc1)[C@H](C)CN([C@H](C)CO)S2(=O)=O,3,20,.,.,.,.,.
COc1ccc(NC(=O)N(C)C[C@H]2OCCCC[C@@H](C)Oc3ccc(NC(=O)Nc4cccc5ccccc45)cc3C(=O)N([C@@H](C)CO)C[C@H]2C)cc1,-1,-76,66,.,.,.,.
C[C@H](CO)N1C[C@H](C)[C@H](CN(C)Cc2ccccc2F)Oc2ncc(/C=C/c3ccccc3)cc2C1=O,25,-39,95*,107*,77,17,60*
CC(C)CC#Cc1ccc([C@H]2[C@@H](CO)N3CCCCN(S(=O)(=O)c4ccc(F)cc4)C[C@H]23)cc1,-4,-68,63,.,.,.,.
Cc1noc(C)c1S(=O)(=O)N(C)C[C@@H]1Oc2ccc(NS(=O)(=O)c3cn(C)cn3)cc2CC(=O)N([C@@H](C)CO)C[C@H]1C,-1,-13,-18,.,.,.,.
C[C@H]1CN([C@@H](C)CO)C(=O)Cc2cc(NC(=O)CCN3CCOCC3)ccc2O[C@H]1CN(C)C(=O)Nc1cccc2ccccc12,-2,14,25,.,.,.,.
C[C@@H]1CCCCO[C@@H](CN(C)S(=O)(=O)c2ccccc2)[C@H](C)CN([C@@H](C)CO)C(=O)c2cc(NC(=O)c3ccccc3)ccc2O1,.,-38,-37,.,.,.,.
O=C(C[C@H]1C[C@@H]2c3cc(NS(=O)(=O)c4ccc(F)cc4)ccc3O[C@@H]2[C@H](CO)O1)NCc1ccc(Oc2ccccc2)cc1,.,-32,118*,97*,32,-10,79*
C[C@H](CO)N1C[C@H](C)[C@H](CN(C)C(=O)Nc2ccc(C(F)(F)F)cc2)Oc2ccc(NC(=O)Nc3ccc4c(c3)OCO4)cc2C1=O,-6,-12,-16,.,.,.,.
C[C@@H]1CN([C@@H](C)CO)C(=O)c2cccc(NS(=O)(=O)c3cn(C)cn3)c2O[C@@H]1CN(C)C(=O)NC1CCCCC1,-4,-6,-85,.,.,.,.
SMILES,C diff HTS,Pf Dd2 inh,T cruzi growth-1,T cruzi growth-2,T cruzi growth-3,3T3 cytotox,NIH3T3 tox 2
C[C@H](CO)N1C[C@H](C)[C@H](CN(C)C(=O)C2CCCCC2)OCCCC[C@H](C)Oc2ccc(NC(=O)Nc3cccc4ccccc34)cc2C1=O,-10,24,121*,105*,54,-17,-9
CCCC#Cc1ccc2c(c1)O[C@@H](CN(C)Cc1cccnc1)[C@@H](C)CN([C@@H](C)CO)S2(=O)=O,4,-39,96*,99*,72,33,18
C[C@@H]1CCCCO[C@H](CN(C)C(=O)Cc2ccccc2)[C@H](C)CN([C@@H](C)CO)C(=O)c2cc(NC(=O)CCC(F)(F)F)ccc2O1,3,-21,72,.,.,.,.
N#C[C@@H]1[C@@H](c2ccccc2C2=CCCCC2)[C@@H](CO)N1C(=O)c1cccc(F)c1,8,-14,.,.,.,.,.
C[C@@H]1CN([C@H](C)CO)C(=O)c2cc(NC(=O)Nc3ccccc3)ccc2O[C@@H](C)CCCCO[C@@H]1CN(C)C(=O)Cc1ccccc1,.,-75,-6,.,.,.,.
C[C@@H]1CN([C@H](C)CO)C(=O)c2cc(NC(=O)Nc3ccc(C(F)(F)F)cc3)ccc2O[C@@H](C)CCCCO[C@H]1CN(C)C(=O)Nc1ccc(F)cc1,4,-17,87,.,.,.,.
O=C(C[C@@H]1CC[C@H]2[C@@H](COC[C@@H](O)CN2Cc2cc(F)ccc2F)O1)N[C@@H]1CCN(Cc2ccccc2)C1,4,-59,95,.,.,.,.
